In PubChem BioAssay AID1159580 (chemical genetic matrix, 2015):
Values joined by “and” are separate entries in the source; they are usually repeats but may differ in a detail not shown here. Equal values may be shown once. The campaign covered roughly 5,500 compounds. About 2,000 (36%) were called active. About 18% were inconclusive and are not listed. The list shows a part of the results. Unmarked numbers belong to inactive results. Rule as the data show it: active = normalized growth mostly below about 0.91 (no sharp cut-off); inconclusive = no clear call, values can overlap the other calls; inactive = mostly above about 0.92.

Test: chemical genetic growth profiling, strain panel (AID 1159580);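 also: tested at 20 µM; growth read once vehicle control cultures reached saturation at 30 °C; 1 = growth at the plate median or of vehicle wells; lower values mean less growth of the strain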
Details: S. cerevisiae deletion strains, growth OD

## CCc1ccc2c(O)c3c(cc2c1C(=O)OC)C(=O)c1c(O)ccc(O)c1C3=O
Locus YAL013W, strain DEP1, stronger effect = lower value
  normalized growth: 0.989
Locus YAL021C, strain ccr4, stronger effect = lower value
  normalized growth: 0.963
Locus YAL026C, strain drs2, stronger effect = lower value
  normalized growth: 0.915
Locus YAL030W, strain snc1, stronger effect = lower value
  normalized growth: 0.992
Locus YBL061C, strain skt5, stronger effect = lower value
  normalized growth: 0.975
Locus YBR009C, strain hhf1, stronger effect = lower value
  normalized growth: 0.981
Locus YBR021W, strain FUR4, stronger effect = lower value
  normalized growth: 1.02
Locus YBR023C, strain chs3, stronger effect = lower value
  normalized growth: 0.975
Locus YBR171W, strain sec66, stronger effect = lower value
  normalized growth: 0.97
Locus YBR229C, strain ROT2, stronger effect = lower value
  normalized growth: 0.956
Locus YBR231C, strain swc5, stronger effect = lower value
  normalized growth: 0.997
Locus YBR279W, strain paf1, stronger effect = lower value
  normalized growth: 0.99
Locus YCL011C, strain gbp2, stronger effect = lower value
  normalized growth: 0.984
Locus YCL016C, strain dcc1, stronger effect = lower value
  normalized growth: 0.988
Locus YCL029C, strain bik1, stronger effect = lower value
  normalized growth: 0.975
Locus YCL069W, strain vba3, stronger effect = lower value
  normalized growth: 0.981
Locus YCR088W, strain abp1, stronger effect = lower value
  normalized growth: 0.981
Locus YDL005C, strain med2, stronger effect = lower value
  normalized growth: 0.997
Locus YDL035C, strain GPR1, stronger effect = lower value
  normalized growth: 0.984
Locus YDL040C, strain nat1, stronger effect = lower value
  normalized growth: 1
Locus YDL074C, strain BRE1, stronger effect = lower value
  normalized growth: 1.03
Locus YDL101C, strain DUN1, stronger effect = lower value
  normalized growth: 0.978
Locus YDL134C, strain PPH21, stronger effect = lower value
  normalized growth: 0.964
Locus YDL185W, strain tfp1, stronger effect = lower value
  normalized growth: 0.978
Locus YDL192W, strain arf1, stronger effect = lower value
  normalized growth: 0.958
Locus YDR001C, strain nth1, stronger effect = lower value
  normalized growth: 0.972
Locus YDR069C, strain doa4, stronger effect = lower value
  normalized growth: 0.909
Locus YDR101C, strain arx1, stronger effect = lower value
  normalized growth: 1.02
Locus YDR137W, strain rgp1, stronger effect = lower value
  normalized growth: 0.91
Locus YDR159W, strain sac3, stronger effect = lower value
  normalized growth: 0.944
Locus YDR162C, strain NBP2, stronger effect = lower value
  normalized growth: 0.935
Locus YDR195W, strain ref2
  normalized growth: 0.962
Locus YDR297W, strain sur2, stronger effect = lower value
  normalized growth: 0.98
Locus YDR318W, strain mcm21, stronger effect = lower value
  normalized growth: 0.951
Locus YDR334W, strain swr1, stronger effect = lower value
  normalized growth: 0.923
Locus YDR335W, strain msn5, stronger effect = lower value
  normalized growth: 0.971
Locus YDR388W, stronger effect = lower value
  normalized growth: 0.978
Locus YDR392W, strain spt3, stronger effect = lower value
  normalized growth: 0.926
Locus YDR502C, strain sam2, stronger effect = lower value
  normalized growth: 0.974
Locus YEL003W, strain gim4, stronger effect = lower value
  normalized growth: 0.996
Locus YEL037C, strain rad23, stronger effect = lower value
  normalized growth: 0.977
Locus YEL061C, strain CIN8 (second series), stronger effect = lower value
  normalized growth: 0.97
Locus YEL061C, strain CIN8, stronger effect = lower value
  normalized growth: 0.978
Locus YER015W, strain faa2, stronger effect = lower value
  normalized growth: 0.974
Locus YER016W, strain bim1, stronger effect = lower value
  normalized growth: 0.986
Locus YER110C, stronger effect = lower value
  normalized growth: 0.979
Locus YER111C, strain swi4, stronger effect = lower value
  normalized growth: 0.927
Locus YER155C, strain BEM2 (second series), stronger effect = lower value
  normalized growth: 0.909
Locus YER155C, strain BEM2, stronger effect = lower value
  normalized growth: 1
Locus YER167W, strain BCK2, stronger effect = lower value
  normalized growth: 0.987
Locus YFR010W, strain ubp6, stronger effect = lower value
  normalized growth: 0.874 (active)
Locus YGL078C, strain dbp3, stronger effect = lower value
  normalized growth: 1.01
Locus YGL086W, strain mad1, stronger effect = lower value
  normalized growth: 0.987
Locus YGL167C, strain pmr1, stronger effect = lower value
  normalized growth: 0.979
Locus YGL173C, strain kem1, stronger effect = lower value
  normalized growth: 0.972
Locus YGL227W, strain vid30, stronger effect = lower value
  normalized growth: 1
Locus YGL240W, strain doc1, stronger effect = lower value
  normalized growth: 0.978
Locus YGL248W, strain PDE1, stronger effect = lower value
  normalized growth: 0.955
Locus YGL253W, strain hxk2, stronger effect = lower value
  normalized growth: 0.982
Locus YGR135W, strain pre9, stronger effect = lower value
  normalized growth: 0.94
Locus YGR252W, strain gcn5, stronger effect = lower value
  normalized growth: 0.977
Locus YHR013C, strain ard1, stronger effect = lower value
  normalized growth: 0.996
Locus YHR027C, strain rpn1, stronger effect = lower value
  normalized growth: 0.994
Locus YHR030C, strain SLT2, stronger effect = lower value
  normalized growth: 0.986 and 0.951
Locus YHR079C, strain IRE1 (second series), stronger effect = lower value
  normalized growth: 0.997
Locus YHR079C, strain IRE1, stronger effect = lower value
  normalized growth: 0.954
Locus YHR094C, strain hxt1, stronger effect = lower value
  normalized growth: 0.978
Locus YHR129C, strain ARP1, stronger effect = lower value
  normalized growth: 0.978
Locus YHR142W, strain chs7, stronger effect = lower value
  normalized growth: 0.879
Locus YHR200W, strain rpn10, stronger effect = lower value
  normalized growth: 0.963
Locus YIL066C, strain RNR3, stronger effect = lower value
  normalized growth: 0.966
Locus YIL073C, strain SPO22, stronger effect = lower value
  normalized growth: 1.03
Locus YIL125W, strain kgd1, stronger effect = lower value
  normalized growth: 0.989
Locus YIR030C, strain dcg1, stronger effect = lower value
  normalized growth: 0.998
Locus YJL092W, strain hpr5, stronger effect = lower value
  normalized growth: 0.976
Locus YJL095W, strain BCK1 (second series), stronger effect = lower value
  normalized growth: 0.973
Locus YJL095W, strain BCK1, stronger effect = lower value
  normalized growth: 0.928 and 0.964
Locus YJL115W, strain asf1, stronger effect = lower value
  normalized growth: 0.966
Locus YJL129C, strain trk1, stronger effect = lower value
  normalized growth: 0.986
Locus YJL134W, strain LCB3, stronger effect = lower value
  normalized growth: 0.99
Locus YJL154C, strain vps35, stronger effect = lower value
  normalized growth: 0.987
Locus YJL164C, strain tpk1, stronger effect = lower value
  normalized growth: 0.968
Locus YJL166W, strain qcr8, stronger effect = lower value
  normalized growth: 0.961
Locus YJL168C, strain set2, stronger effect = lower value
  normalized growth: 0.982
Locus YJL187C, strain SWE1 (second series), stronger effect = lower value
  normalized growth: 0.959
Locus YJL187C, strain SWE1, stronger effect = lower value
  normalized growth: 0.98
Locus YJR043C, strain POL32, stronger effect = lower value
  normalized growth: 0.979
